Compound activity: PubChem BioAssay, National Center for Advancing Translational Sciences (NCATS)
The entries come from a sample that favours hits as a whole.
Cycloheximide cs: affects cycloheximide protein synthesis inhibition readout, counter-screen | max response, % | AID 2314 | cell reporter, cycloheximide protein synthesis inhibition counterscreen | hit rate 12% among 300,000; in the data active = max response mostly above about 13%, no sharp cut-off; inactive = mostly below about 14%; also: read at 38.3 µM for the half of the compounds with a filed dose; 0% is about no effect
Lassa entry inh: Lassa virus entry inhibition. AID 540256. Lassa virus pseudotype entry inhibition, cell reporter. Potency, µM (titrated, usually from 37.9 µM), inactives show at the highest dose activity change, negative = inhibition, actives largely listed as inhibitors. hit rate 1.2% among 300,000; calls by dose curve; tested in HEK293 cells; also: potency is read from the fitted curve at half-maximal effect; % is scaled to controls: 0 for no effect and ±100 for the full control effect; nearly all actives have a fitted effect of over 50% in size
Vaccinia mCherry: inhibitors of vaccinia virus infection (mCherry reporter signal); hit rate 0.63% among 310,000; AID 720579; Potency, µM (top dose mostly 36.5 µM), without a hit: at the top dose activity change, negative = inhibition, hits mostly inhibitors; Vaccinia virus mCherry reporter infection, fluorescence; calls by dose curve; tested in A549 cells; also: potency is read from the fitted curve at half-maximal effect; % is scaled to controls: 0 for no effect and ±100 for the full control effect; nearly all actives have a fitted effect of over 35% in size
Marburg entry inh: blocks Marburg virus binding to or entry into cells. Marburg virus pseudotyped entry inhibition, cell reporter. Potency, µM (top dose mostly 37.8 µM), for the others: at the top dose activity change, negative = inhibition, most hits filed as inhibitors. hit rate 1.8% among 300,000. AID 540276; calls by dose curve; tested in HEK293 cells; also: potency is read from the fitted curve at half-maximal effect; % is scaled to controls: 0 for no effect and ±100 for the full control effect
Shiga inhibitor: inhibitors of Shiga toxin in Vero cells | inhibition, % at 38.7 µM | Vero cells, Shiga toxin protein synthesis inhibition reporter | hit rate 9.2% among 290,000; in the data active = inhibition mostly above about 28%, no sharp cut-off; inactive = mostly below about 43%; also: 0% is about no effect
Vaccinia Venus: vaccinia inhibition (Venus reporter); Vaccinia virus Venus reporter expression, fluorescence; Potency, µM (top dose mostly 36.5 µM), for the others: at the top dose activity change, negative = inhibition, hits mostly inhibitors; hit rate 0.46% among 330,000; AID 720580; calls by dose curve; tested in A549 cells; also: potency is read from the fitted curve at half-maximal effect; % is scaled to controls: 0 for no effect and ±100 for the full control effect; nearly all actives have a fitted effect of over 30% in size
An asterisk follows results filed as active; i = inactive; ? = inconclusive; · = no result shown; [ ] = another dose, or the depositor's remark.

SMILES	Cycloheximide cs	Lassa entry inh	Vaccinia mCherry	Marburg entry inh	Shiga inhibitor	Vaccinia Venus
Cc1cccc(C)c1OCc1cc(C(=O)N2CCNC(=O)C2)no1	23.7*	·	·	·	16.2	·
O=C(Nc1ccc(-n2cccn2)cc1)C1CCCCN1Cc1cccc2cccnc12 (stereo not drawn)	24.3*	-10.0%[46.1 µM]	-19.5%	?	11.0	-20.8%
CC(=O)c1ccc(N2CCN(C(=O)c3cc4c(s3)CCCC4)CC2)cc1	17.8*	-17.8%[46.1 µM]	-4.0%	?	70.8*	-13.7%
CCOC(=O)c1ccc2c(c1)n(CC)c(C)[n+]2CC	-3.5	4.5%	-8.6%	1.4%[46.1 µM]	15.5	-15.1%
CC(C)Cc1ccc(CN2CCCC(NC(=O)c3ccnn3C)C2)cc1 (stereo not drawn)	7.9	?	-3.7%	10µM*	-34.1	-21.8%
COc1ccc(-n2c(SCC(=O)N3CCC(C(=O)O)CC3)nc3ccccc3c2=O)cc1OC	11.2	7.9%[46.1 µM]	i	0.5%[46.1 µM]	-12.5	-16.0%
C[C@@H](NC(=O)CN(c1ccccc1)S(=O)(=O)N(C)C)c1ccccc1	·	16.0%[46.1 µM]	-1.0%	0.5%[46.1 µM]	·	14.0%
COc1ccc(C(=O)c2oc3ccccc3c2NC(=O)c2nc(SC)ncc2Cl)cc1Cl	·	7.0%[46.1 µM]	-4.1%	-15.2%[46.1 µM]	·	-0.5%
O=C(Nc1ccc2ccccc2c1)C(c1ccccc1F)n1c(=O)c(-c2cc3ccccc3[nH]2)nc2ccccc21 (stereo not drawn)	·	·	?	·	·	-0.6%
COc1ccc2c(c1OC)C(=O)N(c1cccc(NC(C)=O)c1)C2	23.3*	-15.2%[46.1 µM]	-10.7%	-15.4%[46.1 µM]	28.1	-25.7%
O=C(C1CC(c2cccc(Br)c2)=NO1)N1CCc2ccccc2C1 (stereo not drawn)	17.6*	-1.6%	·	0.2%	21.4	·
CCc1ccc(-n2c(=O)c3sc4ccccc4c3n(CC(=O)NCc3ccccc3)c2=O)cc1	·	?	-8.7%	9.4%[46.1 µM]	·	-15.4%
COc1ccc(-n2nnc(-c3nc(-c4ccc5c(c4)OCO5)no3)c2C)cc1Cl	·	28.6%[46.1 µM]	-8.3%	·	·	-4.5%
Cc1cccc(NCc2nc3ccccc3n2Cc2ccccc2)c1	12.2	7.4%	·	?	14.9	·
Nc1ccccc1-c1nc2ccccc2s1	40.5*	9.8%	?	?	106.1*	-2.9%
Cc1noc2nc(C(=O)O)nc(N3CCCCC3)c12	·	1.8%[46.1 µM]	-0.7%	18.4%[46.1 µM]	·	-4.4%
C[C@H](C[C@H](N)C(=O)O)C(=O)O	-5.0	·	·	·	-5.3	·
COc1ccc(/C=N/NC(=O)c2ccccc2O)cc1CN1CCOCC1	6.7	-2.0%	i	12.6%[46.1 µM]	39.6	0.1%
COc1ccc(C(=O)N2CCC3(CC2)c2ccccc2[C@@H](NC(=O)c2ccccn2)[C@@H]3OC)c(O)c1	·	·	-19.4%	·	·	-2.2%
Clc1ccccc1Cc1noc(CN2CCSCC2)n1	12.1*	9.1%	-2.4%	16.4%[46.1 µM]	39.6	-3.2%
O=C(O)CC1(CC(=O)Nc2ccc(C(F)(F)F)cc2)CCCC1	-2.9	1.4%[46.1 µM]	-0.4%	14.1%[46.1 µM]	-3.8	-11.0%
OCCCNC(=S)Nc1ccc(Br)cc1Cl	20.9*	25.8%	-2.1%	-2.3%	33.9*	-21.8%
COc1ccccc1/C=N/NC(=O)c1cccc(NC(=O)c2ccccc2C)c1	1.4	15.9%	-22.0%	-10.8%	-5.7	0.6%
CN(C)C(CNc1ncnc2sc3c(c12)CCCC3)c1ccco1 (stereo not drawn)	14.9*	0.9%	?	?	20.3	-16.6%
Nc1ccccc1SC1CC(=O)N(c2ccc(Cl)c(Cl)c2)C1=O (stereo not drawn)	-2.0	·	-10.9%	·	-9.8	?
SMILES	Cycloheximide cs	Lassa entry inh	Vaccinia mCherry	Marburg entry inh	Shiga inhibitor	Vaccinia Venus
CCC(C)C(NC(N)=O)C(=O)Nc1ccc(OCc2ccccc2)cc1 (stereo not drawn)	22.0*	·	-12.3%	·	26.2*	-8.9%
CCCNC(=O)c1cccc(Br)c1	-3.5	-10.0%	-4.0%	?	-3.2	-9.9%
CCc1ccc(NC(=O)CN2C(=O)C(c3ccc(Cl)cc3)=NC23CCCCC3)cc1	·	-2.2%[46.1 µM]	-19.3%	-4.7%[46.1 µM]	·	-22.1%
O=[N+]([O-])c1ccc(Cl)cc1C=NNc1ccccn1	·	?	i	-2.1%	·	-2.3%
COc1ccc(-c2ncc3ccccn23)cc1	41.4*	22.1%	·	16.7%[46.1 µM]	145.2*	5.3%
O=C1C2C3C=CC(C4CC34)C2C(=O)N1/N=C/c1c[nH]c2ccccc12 (stereo not drawn)	46.3*	5.0%[46.1 µM]	i	?	114.6*	-8.5%
Cc1cccc(C(=O)NNc2ncnc3c2cnn3-c2ccc(C)cc2C)c1	·	8.7%[46.1 µM]	-17.3%	·	·	-11.6%
COc1ccc(NC(=O)CN(C)C(=O)c2c(C)nn(Cc3ccccc3)c2C)cc1	·	0.2%[46.1 µM]	-12.3%	-3.3%	·	-0.9%
CCOc1ccc(CCNC(=O)Cn2ncn3nc(-c4ccc(OC)cc4)cc3c2=O)cc1	5.7	·	24.6%	·	12.1	-6.2%
O=C(Nc1ccc(Cl)cn1)c1ccccc1F	32.4*	?	·	?	88.0*	·
N#Cc1nc(COc2ccccc2Cl)oc1NCc1ccc(F)cc1	9.2	-13.0%	-1.0%	?	12.1	-13.9%
CN1CCN(c2nc(-c3ccccn3)nc3ccccc23)CC1	4.7	-15.5%	·	?	18.2	·
Cc1ccc(C)c(-n2c3nc(=O)[nH]c(=O)c-3cc3c(C)nn(-c4ccccc4)c32)c1	·	11.1%[46.1 µM]	-5.7%	3.0%[46.1 µM]	·	-4.2%
COc1ccc(CNC(=O)Cn2ncn3c(cc4ccccc43)c2=O)cc1	-2.3	-19.7%	i	19.4%[46.1 µM]	-11.0	-8.1%
Clc1ccc(Nc2nc(-c3cccnc3)cs2)cc1	41.3*	0.5%	·	?	119.1*	-6.3%
COc1ccccc1Nc1ccc([N+](=O)[O-])cn1	20.8*	-3.3%	-22.9%	?	15.5	-10.1%
O=C(NCc1ccncc1)C(=O)Nc1nccs1	0.7	3.6%[46.1 µM]	i	2.0%[46.1 µM]	15.6	-5.3%
CCN(CC(=O)Nc1ccc2c(c1)CCC2)Cc1nc2ccccc2c(=O)[nH]1	8.5	?	·	?	54.6*	·
CCc1ccc(-c2cc(N)n(-c3ccccc3)n2)cc1	32.8*	20.4%[46.1 µM]	?	-17.0%[46.1 µM]	154.3*	-22.4%
O=C(O)c1ccccc1N/N=C/C1=C(N2CCOCC2)C(=C\c2ccccc2)/CC1	14.8	-8.6%	?	27.3%[46.1 µM]	58.5*	5.4%
CCCc1c(NC(=O)Nc2ccc(F)cc2)cnn1-c1ccccc1	23*	·	·	·	45*	·
CCc1ccc(-c2nc3c(c(SCc4ccccc4F)n2)Cc2c(CO)cnc(C)c2O3)cc1	·	7.2%[46.1 µM]	-7.4%	·	·	-12.2%
Fc1cccc(Cl)c1C1Nc2cccc3cccc(c23)N1	24.0*	·	·	·	33.8	·
O=[N+]([O-])c1ccc(COc2cccc3cccnc23)cc1	67.9*	?	?	4.4%	142.7*	-12.7%
Cc1ccc(-c2cc(C(=O)NCc3ccco3)c3ccccc3n2)s1	9.3*	-18.1%	·	?	29.5	-1.9%
COc1ccc2c(c1)C(c1ccc(C)o1)=NNC(c1ccccc1)=N2	42.5*	·	i	·	95.8*	-9.0%
Cc1nn(-c2ccccn2)c2nc(-c3cccs3)cc(C(=O)NCc3ccco3)c12	19.0*	0.0%	i[1.46 µM]	-23.0%	39.4	-27.3%
